The list is not random: actives were taken first. Their share in the collection is about 27%.
CYP2C9 activ – CYP2C9 (human) activation | recombinant CYP2C9, luciferin-H conversion, luminescence; stronger effect = higher value; factor 1 = untreated enzyme, 0 = blocked | activation factor at 5 µM | 1.4% of 96,000 active | AID 1024;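 active = activation factor of 2 or more for CYP2C9 at a 5 µM dose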
CYP2C19 inh – blocks human cytochrome P450 2C19 | AID 778 | inhibition, % at 5 µM | CYP2C19 Supersomes, luciferin-H EGE luminescence, 30 min | 21% of 96,000 active | P33261;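 active = CYP2C19 inhibition above a set limit at 5 µM in the primary screen, cut at about 50% in these data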
CYP2C9 inhib – blocks human cytochrome P450 2C9. P11712. CYP2C9 Supersomes, luciferin-H conversion, luminescence. inhibition, % at 5 µM. 20% of 96,000 active;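 active = blocking of liver enzyme CYP2C9 beyond about 50% at 5 µM, limit read from the data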
EphB4 ephrin blk – EphB4-ephrin-B2 interaction antagonism | P54760 | EphB4 LBD / TNYL-RAW-Alexa532 peptide, fluorescence polarization | inhibition, % at 7 µM | 0.15% of 97,000 active | AID 720;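 active = inhibition above the screen-wide mean inhibition plus 3 SD, cut at about 15% in these data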
Target sequence (P54760 whole entry, looked up, the tested form may be a part): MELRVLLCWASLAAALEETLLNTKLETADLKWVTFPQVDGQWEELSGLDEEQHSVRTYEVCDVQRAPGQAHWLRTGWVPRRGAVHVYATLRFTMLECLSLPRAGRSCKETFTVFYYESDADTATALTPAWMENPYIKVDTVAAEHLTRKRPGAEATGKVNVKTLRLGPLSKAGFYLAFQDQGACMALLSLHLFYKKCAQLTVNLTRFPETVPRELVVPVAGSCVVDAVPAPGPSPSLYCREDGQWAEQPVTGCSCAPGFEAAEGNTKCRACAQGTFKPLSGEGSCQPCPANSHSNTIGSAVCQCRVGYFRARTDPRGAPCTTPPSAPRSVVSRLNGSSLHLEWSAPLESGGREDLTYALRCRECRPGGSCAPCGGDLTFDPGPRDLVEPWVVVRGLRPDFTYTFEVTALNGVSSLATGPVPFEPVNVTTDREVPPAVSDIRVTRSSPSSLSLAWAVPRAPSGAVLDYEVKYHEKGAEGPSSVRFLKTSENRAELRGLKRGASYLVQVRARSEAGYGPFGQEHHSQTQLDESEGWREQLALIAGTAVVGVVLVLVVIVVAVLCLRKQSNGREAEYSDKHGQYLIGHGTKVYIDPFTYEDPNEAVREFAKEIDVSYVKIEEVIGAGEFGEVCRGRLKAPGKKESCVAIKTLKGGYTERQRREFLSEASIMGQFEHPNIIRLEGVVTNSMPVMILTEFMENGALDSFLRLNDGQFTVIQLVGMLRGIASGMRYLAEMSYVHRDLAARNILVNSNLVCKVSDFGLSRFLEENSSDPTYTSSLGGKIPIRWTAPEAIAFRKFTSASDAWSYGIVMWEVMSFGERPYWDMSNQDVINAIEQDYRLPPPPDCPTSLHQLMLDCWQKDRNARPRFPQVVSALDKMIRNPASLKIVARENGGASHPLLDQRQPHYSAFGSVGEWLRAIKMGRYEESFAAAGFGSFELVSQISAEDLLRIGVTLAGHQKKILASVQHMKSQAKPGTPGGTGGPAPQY
CYP2C19 activ – activators of human cytochrome P450 2C19; P33261; recombinant CYP2C19, luciferin-H EGE luminescence; stronger effect = higher value; 0 = fully inhibited enzyme, 1 = untreated enzyme; activation factor at 5 µM; 96,000 tested, under 10 active;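 active = activation factor of at least 2 at 5 µM in the primary screen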
Large screens that a line does not name were inactive.

Cc1ccsc1C(=O)NC(C)c1ccc2c(c1)OCO2 (stereo not drawn)	none (no result: CYP2C9 activ, CYP2C19 inh, CYP2C9 inhib, CYP2C19 activ)
O=C(Nc1ccccc1)N1CCCC(c2nc(-c3cccs3)no2)C1 (stereo not drawn)	CYP2C19 inh 87 (no result: EphB4 ephrin blk)
c1ccc(CN2c3ccccc3-c3nc4ccccc4n3C2c2ccccn2)cc1 (stereo not drawn)	none
Clc1ccc(OCc2nnc(SCc3nc4ccccc4[nH]3)n2Cc2ccco2)cc1	CYP2C9 inhib 62.0
O=S(c1ccc2ccccc2c1)c1cnns1 (stereo not drawn)	CYP2C19 inh 75
CN(C)CCCOC(=O)C1c2ccccc2Oc2ccccc21	CYP2C19 inh 74
CC(OC(=O)c1cccnc1SCc1cc(=O)n2ccccc2n1)c1ccccn1 (stereo not drawn)	CYP2C9 inhib 60
CC1CCCCN1C(=O)CSc1nnc(-c2ccco2)n1CC1CCCO1 (stereo not drawn)	CYP2C19 inh 83
CCOC(=O)C1=C(C)Nc2nc(SCC(=O)OC)nn2C1c1cc(F)cc(F)c1 (stereo not drawn)	none
CCOC(=O)CSc1n[nH]c(-c2ccco2)n1	none
CC(C)CN(C(=O)COC(=O)C12CC3CC(CC(O)(C3)C1)C2)C1CCS(=O)(=O)C1 (stereo not drawn)	none
COc1ccc(C(C)=O)cc1CSc1nnc(-c2ccc(Cl)cc2)n1-c1ccccc1	CYP2C19 inh 50.3
c1ccc(Cc2nnc3sc(-c4cccs4)nn23)cc1	CYP2C19 inh 60, CYP2C9 inhib 55
Cc1cccc(C)c1NC(=O)C(NC=O)c1ccc(Cl)cc1 (stereo not drawn)	CYP2C19 inh 58
N#Cc1c(-c2ccco2)nc(NCC2CCCO2)[nH]c1=O (stereo not drawn)	none
CCn1c(SCC(=O)Nc2cc(OC)c(OC)c(OC)c2)nnc1-c1cccs1	CYP2C9 inhib 52
C=CCn1c(SC2CCOC2=O)nc2sc(CC)cc2c1=O (stereo not drawn)	none
CCN(CC)C(=O)c1sc2nc(-c3ccncc3)[nH]c(=O)c2c1C	CYP2C19 inh 62.8
Cc1c(OCc2nn[nH]n2)ccc2c(-c3ccccc3)cc(=O)oc12	CYP2C19 inh 95.3, CYP2C9 inhib 98.3
Cc1ccc(S(=O)(=O)NCc2cn3c(C)csc3n2)cc1	none
c1ccc2c(c1)OCC(c1csc3ncnc(N4CCOCC4)c13)O2 (stereo not drawn)	CYP2C19 inh 78.1, CYP2C9 inhib 50.3
CCOC(=O)c1ccc(NC(=O)COc2ccc(S(=O)(=O)NC(C)C)cc2)cc1	none
Cn1nc(OCc2ccccc2)ccc1=O	none
O=S(=O)(NC1=NCCC1)c1cccs1	none
O=C(O)C1CCCCC1C(=O)Nc1ccc2c(c1)OCCO2 (stereo not drawn)	none
O=C(CCCCn1c(=S)[nH]c2ccsc2c1=O)NCc1ccco1	CYP2C9 inhib 67
Cc1ccc(-c2csc3nnc(SCC(=O)NCc4ccc5c(c4)OCO5)n23)cc1	none
CN1C(=O)CC(N2CCC(c3nc4ccccc4[nH]3)CC2)C1=O (stereo not drawn)	none
CC(C)Oc1ccc(C(CC(=O)O)NC(=O)CSc2ncn[nH]2)cc1 (stereo not drawn)	none
COC(=O)c1ccc(-n2cnc(Cl)n2)c(F)c1	none
Cc1ccc(NS(=O)(=O)c2ccc(CCC(=O)NCCO)cc2)cc1	CYP2C19 inh 58.0, CYP2C9 inhib 85.4
CCOc1ccc2c(c1)n([O-])c1c([n+]2=O)CCCC1	none (no result: EphB4 ephrin blk)
CC(C)NC(=O)CSc1nc2ccccc2n1-c1ccccc1	none (no result: CYP2C9 activ, CYP2C19 inh, CYP2C9 inhib, CYP2C19 activ)
COc1cc(-c2nnc(SCC(=O)N3CCCC3)o2)cc(OC)c1OC	none
CSc1ccc(NC(=O)NCCCN2CCN(c3ccccc3F)CC2)cc1	none
C=CCSc1nc2c(c(=N)n1CC=C)C1CCCC1S2 (stereo not drawn)	none
C=CCn1c(SCC(=O)NCc2ccco2)nnc1-c1ccc2ccccc2n1	CYP2C9 inhib 59
CCOCCCNC(=O)C(c1ccc(C)cc1)N1CCOCC1 (stereo not drawn)	none (no result: EphB4 ephrin blk)
COc1cc(OC)cc(C(=O)N2CCN=C2SCc2cccnc2)c1	CYP2C19 inh 100, CYP2C9 inhib 90
Cc1ccc(C(=O)Nc2nccs2)cc1S(=O)(=O)N1CCCCC1	CYP2C19 inh 66, CYP2C9 inhib 68
COC(=O)CN1CCN(C(=O)c2ccc(F)cc2)c2ccccc2C1	CYP2C19 inh 53
O=C(COC(=O)c1cccs1)c1ccccc1	CYP2C19 inh 89, CYP2C9 inhib 78
O=C(COC(=O)c1cccc(S(=O)(=O)N2CCOCC2)c1)Nc1nc(-c2ccccc2Cl)cs1	CYP2C19 inh 66.6, CYP2C9 inhib 73.5
O=C(NCC1CCCO1)C(c1ccc(F)cc1)N(Cc1ccc(F)cc1)C(=O)Cn1nnc(-c2cccs2)n1 (stereo not drawn)	none (no result: CYP2C9 activ, CYP2C19 inh, CYP2C9 inhib, CYP2C19 activ)
CCOc1ccc(NC(=O)CSc2nnc(-c3ccccc3Cl)n2Cc2ccco2)cc1	CYP2C19 inh 86.1, CYP2C9 inhib 96.4
CC(C)Sc1nc2ccccc2n1CC(=O)NCc1ccc2c(c1)OCO2	none
COc1ccc(Cn2nnnc2C(c2cccs2)N2CCN(c3ccccc3)CC2)cc1 (stereo not drawn)	none
COC(=O)c1c(NC(=O)c2nc3nc(C)cc(C(F)F)n3n2)sc2c1CCC2	none
CC(=O)c1cccc(NC(=O)C2CCCN(S(=O)(=O)c3cccc4cccnc34)C2)c1 (stereo not drawn)	none
C/C(Nc1cccc(F)c1)=C(/C#N)C(N)=O	CYP2C9 inhib 67.5
CCOc1ccc(N2CC(O)Cn3c2nc2c3c(=O)n(CCCc3ccccc3)c(=O)n2C)cc1 (stereo not drawn)	none
Cc1cc(NC(=O)CSc2nc3c(sc4ccccc43)c(=O)n2CCc2ccccc2)n[nH]1	CYP2C19 inh 94.2
CCSc1ccccc1C(=O)Nc1cc(C)on1	none
COc1ccc(CC(=O)NNC(=S)Nc2ccc(Br)cc2)cc1	CYP2C9 inhib 52
CCC(=O)N1c2ccc(S(=O)(=O)CCC(=O)NCCC3=CCCCC3)cc2CC1C (stereo not drawn)	CYP2C9 inhib 61
NC(=O)CNC(=O)[C@@H]1CC2(CC(c3cccc(Br)c3)=NO2)CN1C(=O)c1ccc(Br)cc1 (stereo partly drawn)	none
CC(=O)c1c(C(C)=O)c(C)n(Cc2ccc3c(c2)OCO3)c1C	CYP2C19 inh 75, CYP2C9 inhib 55
CCN(CC(=O)Nc1ccc([N+](=O)[O-])cc1OC)c1ccccc1	CYP2C19 inh 53, CYP2C9 inhib 78
CC(=O)OC(C(=O)Nc1ccccc1C)C(OC(C)=O)C(OC(C)=O)C(OC(C)=O)C(=O)Nc1ccccc1C (stereo not drawn)	none (no result: CYP2C9 activ, CYP2C19 inh, CYP2C9 inhib, CYP2C19 activ)
COc1ccccc1-c1cc2nc(C)c(CCC(=O)NC(C)CCc3ccco3)c(C)n2n1 (stereo not drawn)	CYP2C19 inh 90, CYP2C9 inhib 89
Cn1c(=O)[nH]c(=O)c2c1nc(SCC(=O)Nc1ccccc1)n2Cc1ccccc1	none
COc1ccccc1NC(=O)N(Cc1ccco1)Cc1cc2cccc(C)c2[nH]c1=O	CYP2C19 inh 90, CYP2C9 inhib 82
COc1ccc(C(=O)CSc2nnc(-c3cc4ccccc4cc3O)n2Cc2ccco2)cc1	CYP2C9 inhib 80

High-throughput results deposited in PubChem BioAssay by several laboratories.
